A549 tox: kills or reduces viability of A549 cells in Nrf2 counter-screen; A549 ARE-Fluc cells, CellTiter-Fluor viability, 18-24 h; Potency, µM (titrated, usually from 46 µM), actives largely listed as inhibitors; hit rate 0.16% among 390,000; AID 504648
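A549 ARE_Fluc cells in 5% FBS OPTI-MEM were exposed to compounds in concentration-response for 18-24 h at 37 deg C. Viability was read by CellTiter-Fluor fluorescence (Ex 405/Em 525) after 30 min, before the luciferase read.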
HepG2 tox: HepG2 cytotoxicity, counter-screen for TGF-b inhibitors | HepG2 CAGA-GFP viability, ATP luminescence, 18 h | Potency, µM (titrated, usually from 46.1 µM), actives largely listed as cytotoxic | hit rate 0.76% among 410,000 | AID 588856
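CellTiter-Glo luminescence gave cytotoxicity after 18 hours at 37 degrees C. The cells were HepG2 CAGA-GFP in 1% FBS DMEM, stimulated with 500 pg/mL TGF-beta after compound addition. %Activity was normalised to no-cell wells (complete cell-killing) and DMSO (no toxicity), and curves were fitted and classified.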
TGFb inhibitor: blocks TGF-b signaling. HepG2 CAGA-GFP TGF-b/SMAD3 reporter, GFP fluorescence, 18 h; TGF-beta stimulated, 500 pg/mL final. Potency, µM (top dose mostly 46.1 µM), hits mostly inhibitors. hit rate 1.2% among 410,000; note: nearly all actives have a fitted effect of over 65% in size
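HEPG2 CAGA-GFP cells (1000/well, DMEM with 1% FBS) were pre-incubated 2 h at 37 degrees C, given compound by pin tool, then stimulated with TGF-beta at 500 pg/mL final for 18 h before per-cell GFP fluorescence imaging.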
Nrf2 inh: Nrf2 pathway inhibition. A549 ARE-Fluc reporter, luciferase luminescence, 18-24 h. Potency, µM (highest dose often 46 µM), usual class: inhibitors. hit rate 2.1% among 360,000. AID 504444; note: nearly all actives have a fitted effect of over 60% in size
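Concentration-response testing used A549 ARE_Fluc cells at 5000 cells/well. Following an 18-24 h compound incubation, viability was read by fluorescence (Ex 405/Em 525) and luciferase output by luminescence.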
Nrf2 ARE act: activators of Nrf2 (ARE) signaling. AREc32 ARE-luciferase reporter (MCF7-derived line), luminescence, 24 h. Potency, µM (top dose mostly 46.1 µM), most hits filed as activators. hit rate 0.31% among 410,000. AID 624171; note: nearly all actives have a fitted effect of over 65% in size
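Luciferase luminescence (Steady-Glo, 30 min at room temperature) served as the read-out of ARE activation in AREc32 cells treated with compounds for 24 hr at 37 deg C.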
Numbers stand for hits; i = inactive; ? = inconclusive; nt = no result shown; ! = a repeat was not active; [ ] = remark or other dose. A selection: hits, their analogues and other compounds. The true share with any hit is near 3.6%. Calls come from the whole dose curve; as a rule, active = well fitted curve in the direction sought with a large enough effect; inconclusive = small, poorly fitted or top-dose-only effect, or another doubt; inactive = no such curve, though single readings can be large; an effect the other way counts as inactive or inconclusive.

SMILES	A549 tox	HepG2 tox	TGFb inhibitor	Nrf2 inh	Nrf2 ARE act
O=C(Nc1ccc(F)c(Cl)c1)c1nsc(Cl)c1Cl	i	i	i	i	3.2µM
COc1cccc(/C=C2\SC(=S)N(N3CCOCC3)C2=O)c1OC	i	i	?	i	i
COc1ccc(/C=C2\SC(=O)N(CCNC(=O)CCS(=O)(=O)c3ccc(C)cc3)C2=O)cc1	i	i	?	i	i
O=C(NC1CCCC1)c1ccc(CSc2nc3cccnc3n2Cc2ccccc2)cc1	i	i	18µM	?	i
Cc1ccc(Cl)cc1N1CCN(C(=O)C(C)n2ncn3cccc3c2=O)CC1 (stereo unspecified)	?	i	i	18µM!	i
Cc1nccc(-c2cccc(N/N=C(\C#N)C(=O)c3ccccc3)c2)n1	i	i	i	?	i
CCc1nnc(NC(=O)CSc2nnc(COc3ccccc3)n2-c2ccc(C)cc2)s1	i	i	i	i	i
CCCCOC(=O)c1cccc(NC(=O)/C=C/c2ccccc2Cl)c1	i	i	?	21µM	i
CC1C(=O)Nc2ccc(S(=O)(=O)Nc3ccccc3Br)cc2NC1=O (stereo unspecified)	i	i	i	16µM!	i
COc1ccc(Cn2c(SCc3ccc(C(=O)NC4CCCC4)cc3)nc3cccnc32)cc1	i	i	i	i	i
CCOc1ccccc1OC(C)C(=O)Nc1ccc(S(=O)(=O)N2CCCC2)cc1 (stereo unspecified)	i	i	i	i	i
Cc1ccc(-c2nnc(NC(=O)c3ccc([N+](=O)[O-])o3)o2)c(C)c1	?	i	i	?	7.1µM
O=C(c1ccccc1F)N1CCN(c2ccc([N+](=O)[O-])c3ncccc23)CC1	i	i	i	i	i
Cc1ccc(C2C3CSCC=C3C(C#N)=C(N)C2(C#N)C#N)cc1 (stereo unspecified)	?	i	i	15µM	?
CCc1cccc(CC)c1NC(=O)C1SC(=Nc2ccccc2C)C(c2nc3ccccc3s2)=C1N (stereo unspecified)	i	i	i	15µM	i
O=C(NCc1ccccc1Cl)c1ccc(Cn2c(SCc3ccccc3)nc3cccnc32)cc1	?	i	?	?	i
CCC(C)S(=O)(=O)c1oc(-c2ccc(F)cc2)nc1S(=O)(=O)c1ccc(F)cc1 (stereo unspecified)	?	3.5µM	?	?	i
COc1cccc(OC)c1Oc1ccc(C(F)(F)F)cn1	i[1.84 µM]	i	i	i	i
CCCS(=O)(=O)NC(=O)C1(C)CCN(C(=O)c2cncc(Br)c2)C1 (stereo unspecified)	nt	i	i	nt	i
Nc1c(C(=O)c2ccccc2)sc(Nc2ccc(Cl)c(Cl)c2)c1C(=O)Nc1ccccc1	?	7.9µM	?	nt	i
N=c1n(CCN2CCCCC2)c2ccccc2n1CC(O)COc1ccc(Cl)cc1Cl (stereo unspecified)	?	10µM	7.08µM	?	i
COc1cc(Cl)c(NC(=O)CN(C)S(=O)(=O)c2ccc3[nH]c4c(c3c2)CCCC4)c(OC)c1	i	i	?	23.1µM	i
Cc1[nH]n(C(N)=S)c(=O)c1N=Nc1cccc([N+](=O)[O-])c1C	i	20µM	?	?	i
CC1(C)CC(=O)C2=C(C1)NC(=O)NC2c1ccc([N+](=O)[O-])cc1 (stereo unspecified)	i	i	i	i	i
CCOc1ccc(OCC(=O)N2CCN(S(=O)(=O)c3ccccc3)CC2)cc1	nt	i	i	nt	i
SMILES	A549 tox	HepG2 tox	TGFb inhibitor	Nrf2 inh	Nrf2 ARE act
C[C@H](CO)N1C[C@H](C)[C@@H](CN(C)C)Oc2c(NS(=O)(=O)c3ccc(F)cc3)cccc2C1=O	i	i	i	i	i
COc1ccc2c(c1)C(CC(C)=O)N(c1ccc(-c3cnc(OC)nc3)cc1)C(c1ccsc1)=C2 (stereo unspecified)	nt	nt	nt	nt	i
CSc1ccc(CCNC(=O)CCc2nnc3ccc(N4CCCCC4)nn23)cc1	i	2.82µM	?	i	i
CN(C)S(=O)(=O)c1cccc(-c2csc(=Nc3ccccc3)n2CCCN2CCOCC2)c1	i	i	i	?	i
C/C(=N\NC(=O)C1CC1)c1ccc(OC(F)F)cc1OC(F)F	i	i	?	i	i
O=C(COC(=O)CNC(=O)c1ccc(Cl)cc1)Nc1ccc2c(c1)OCCO2	i	i	i	i	i
O=c1c2ccccc2[nH]c(=S)n1CC1CCCO1 (stereo unspecified)	i	i	i	?	i
Cc1ccc2occ(CC(=O)Nc3ccc(S(=O)(=O)N4CCCC(C)C4)cc3)c2c1 (stereo unspecified)	i	i	?	20.6µM	i
CCCCCS(=O)(=O)c1oc(-c2cccs2)nc1S(=O)(=O)c1ccc(C)cc1	i	i	7.9µM	i	i
COc1cc(CNCCc2ccc(S(N)(=O)=O)cc2)ccc1OCc1ccc(Cl)cc1	?	i	?	23.1µM	i
CC(C)N(C(=O)CSc1nc2ccccc2n1-c1ccccc1)C(C)C	i	i	i	i	i
CN(C)S(=O)(=O)Oc1ccsc1C(=O)Nc1ccc(Br)cc1	?	i	?	20.6µM	i
COc1cccc(-n2c(-c3ccco3)nc3c(cnn3-c3ccc(Cl)cc3)c2=O)c1	i	i	i	?	i
Nc1cc(-c2ccccc2)nn1S(=O)(=O)c1ccc(F)cc1	i	i	?	18.4µM	i
CCN(CC)C(=O)Cn1c(=O)n(CCCCCC(=O)Nc2ccccc2)c(=O)c2sccc21	i	3.16µM!	?	i	i
O=S(=O)(Nc1ccc2c(c1)OCCO2)c1ccc(F)c(F)c1	i	i	i	i	i
O=C(Nc1cc(Br)ccc1O)c1cc(-c2ccco2)on1	i	i	i	?	4.47µM
COCCCNC(=O)CSc1nc(-c2cccc(F)c2)[nH]c1-c1ccccc1	i	i	?	15µM	i
COc1ccc(C2C(C(=O)c3ccco3)=C(O)C(=O)N2CCN2CCOCC2)cc1 (stereo unspecified)	i	i	i	i	i
COc1cccc(CC2(CO)CCCN(Cc3cc4ccccc4[nH]3)C2)c1 (stereo unspecified)	i	i	11µM	?	i
CCOC(=O)c1cccc(NC(=O)c2ccc(NC(=O)C3CCCO3)cc2)c1 (stereo unspecified)	i	i	i	12µM	i
Cc1cc(C)nc(/N=C(/NC(=O)Nc2ccc(Cl)c(Cl)c2)Nc2cccc(Cl)c2)n1	i	i	i	i	i
N#Cc1ccsc1NC(=O)CSc1ncnc2ccccc12	i	i	i	?	12.6µM
Cc1cccc(N2CCN(c3ncnc4c3nc3n4CCCCC3)CC2C)c1 (stereo unspecified)	16.4µM	i	?	18.4µM	i
CC(OC(=O)c1ccncc1)C(=O)Nc1cccc([N+](=O)[O-])c1 (stereo unspecified)	i	i	i	i	i
CCOc1ccc(-c2cc(-c3nc(-c4cc(OC)c(OC)c(OC)c4)no3)[nH]n2)cc1	i	i	i	?	i
COc1ccccc1-c1noc(CSc2nc3ccc(C)cc3[nH]2)n1	i	i	i	?	i
COc1cc(C(=O)C(=O)c2cc(OC)c(O)c(OC)c2)cc(OC)c1O	i	i	i	?	i
Cc1ccc(C(=O)c2cc([N+](=O)[O-])ccc2N2CC(C)OC(C)C2)cc1 (stereo unspecified)	i	i	i	i	i
